# Reference: ChEMBL document CHEMBL1201862, “PubChem BioAssay data set” (2004)
# The whole screen tested about 400,000 compounds, of which about 2,100 (0.53%) were called active. About 14% were inconclusive and are not listed. How the calls were made is not given here. For the sample, actives were picked, then their nearest neighbours and some compounds at random.
# Biological target: Ataxin-2 (Homo sapiens) (UniProt Q99700)
# Assay: qHTS for Inhibitors of ATXN expression.
# Assay type: functional
# Chain of Ataxin-2 (Homo sapiens) (Q99700 whole entry): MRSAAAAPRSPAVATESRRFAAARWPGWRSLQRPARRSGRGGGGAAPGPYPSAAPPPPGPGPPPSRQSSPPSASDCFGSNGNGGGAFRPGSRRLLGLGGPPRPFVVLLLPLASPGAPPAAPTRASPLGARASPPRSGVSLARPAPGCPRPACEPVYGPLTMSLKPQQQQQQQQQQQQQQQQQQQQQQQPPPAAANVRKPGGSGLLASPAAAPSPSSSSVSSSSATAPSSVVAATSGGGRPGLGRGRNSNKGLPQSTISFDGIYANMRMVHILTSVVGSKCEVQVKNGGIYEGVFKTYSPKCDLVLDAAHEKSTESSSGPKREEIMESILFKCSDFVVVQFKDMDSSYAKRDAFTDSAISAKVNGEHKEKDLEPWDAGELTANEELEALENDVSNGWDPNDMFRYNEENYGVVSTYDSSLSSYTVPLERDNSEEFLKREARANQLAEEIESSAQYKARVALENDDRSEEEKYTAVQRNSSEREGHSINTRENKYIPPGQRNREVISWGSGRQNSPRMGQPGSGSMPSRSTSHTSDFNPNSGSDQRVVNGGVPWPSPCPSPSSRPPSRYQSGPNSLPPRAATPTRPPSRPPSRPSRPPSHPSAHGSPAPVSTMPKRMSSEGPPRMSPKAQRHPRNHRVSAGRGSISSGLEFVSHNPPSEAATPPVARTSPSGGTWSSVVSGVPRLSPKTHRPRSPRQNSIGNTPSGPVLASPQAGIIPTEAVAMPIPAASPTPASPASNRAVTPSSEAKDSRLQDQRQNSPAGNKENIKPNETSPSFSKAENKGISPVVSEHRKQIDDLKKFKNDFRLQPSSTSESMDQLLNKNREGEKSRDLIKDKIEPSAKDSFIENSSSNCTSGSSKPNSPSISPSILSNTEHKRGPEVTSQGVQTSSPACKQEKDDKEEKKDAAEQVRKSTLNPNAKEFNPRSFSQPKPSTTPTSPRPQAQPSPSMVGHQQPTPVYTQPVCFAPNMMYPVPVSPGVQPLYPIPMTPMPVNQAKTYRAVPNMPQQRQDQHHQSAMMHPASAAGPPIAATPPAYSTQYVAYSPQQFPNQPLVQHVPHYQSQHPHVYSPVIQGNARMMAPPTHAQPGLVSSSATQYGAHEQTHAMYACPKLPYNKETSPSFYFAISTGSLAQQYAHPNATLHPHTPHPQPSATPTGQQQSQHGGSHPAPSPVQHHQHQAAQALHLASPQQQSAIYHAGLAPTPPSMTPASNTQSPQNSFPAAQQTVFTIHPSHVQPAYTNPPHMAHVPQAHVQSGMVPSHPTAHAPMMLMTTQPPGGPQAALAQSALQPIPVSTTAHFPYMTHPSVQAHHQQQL
row,Structure (SMILES),Potency
1,CCSc1ccccc1C(=O)Nc1nc(O)c2ccccc2n1,inactive
2,COc1ccc(-c2cc3ccc(O)cc3oc2=O)cc1OC,inactive
3,CCOC(=O)c1ccc(NC(=O)COc2ccccc2CNCCc2ccccc2)cc1,29.9 µM (active)
4,CCc1cc(=O)oc2c(CNCc3ccccc3F)c(O)c(Cl)cc12,inactive
5,CCC1(CC)Nc2ccccc2C(=O)N1c1ccc(OC)cc1,inactive
6,CCC[C@@H](CNC)NC[C@H](Cc1ccccc1)NCCCCc1ccccc1,39.8 µM (active)
7,Cc1ccc(-n2nc(C)c3c(C(=O)OCC(=O)N(C)C4CCS(=O)(=O)C4)cc(-c4ccccc4)nc32)cc1 (stereo not drawn),inactive
8,CCN1CCc2c(sc(NC(=O)c3ccc(S(=O)(=O)N4CCCC(C)C4)cc3)c2C(=O)OC)C1 (stereo not drawn),inactive
9,Clc1ccc(/C=C\c2[nH]ccc3c4ccccc4nc2-3)cc1,inactive
10,COc1ccc(C2Nc3cc(OC)ccc3-n3cccc32)cc1 (stereo not drawn),inactive
11,Cc1cc(C)c(S(=O)(=O)NCc2ccc3c(c2)OCO3)c(C)c1,inactive
12,O=c1oc(-c2ccccc2)cc(Cl)c1Cl,29.9 µM (active)
13,Cc1nn(-c2ccccc2)c(N2CCCC2)c1/C=N/Nc1ccc(S(=O)(=O)Nc2ccccc2)cc1[N+](=O)[O-],31.6 µM (active)
14,CCN(CC(=O)NCc1cccs1)C(=O)c1ccccc1F,inactive
15,CCOc1ccc(NC(=O)c2cc3ccccc3cc2O)cc1,inactive
16,COc1ccc(C)cc1NC(=O)c1cc(-c2ccccc2)nc2c1cnn2C(C)C,inactive
17,O=C(Nc1ccc2nc(-c3ccco3)c(-c3ccco3)nc2c1)NC1CC1,inactive
18,O=[N+]([O-])c1ccc(Cc2nnc(O)c3ccccc23)cc1,inactive
19,c1cc2cc(CNc3nc(NCC4CC4)nc4ccsc34)ccc2o1,25.1 µM (active)
20,COC(=O)C1CCN(C(=O)c2cc3c(=O)n4cccc(C)c4nc3n2Cc2ccccc2)CC1,inactive
21,Cc1nc2ccccc2nc1OCC(=O)Nc1ccc(F)cc1,inactive
22,Cn1c(Cl)cnc1C(O)(c1ccccc1)c1ccccc1,inactive
23,COc1ccc(N2C(=O)c3cccc4c(N(C)CCO)ccc(c34)C2=O)cc1,inactive
24,Cc1ccc(Sc2ccc(NC(=O)CCl)cc2)c(C)c1,39.8 µM (active)
25,CC1CC(NC(=O)c2cc3c(=O)n4ccccc4nc3n2C)CC(C)(C)C1 (stereo not drawn),inactive

row,Structure (SMILES),Potency
1,CCCc1nn(C)c(C(=O)Nc2cccc(CC)c2)c1Cl,inactive
2,COc1ccc(/C=C2/C(=O)ON=C2C)cc1Br,inactive
3,O=C(O)c1ccc(COc2ccc3ccccc3c2/C=C2/NC(=O)N(Cc3ccc(F)cc3)C2=O)cc1,inactive
4,Cn1c(SCc2ccccc2F)nc2ccccc2c1=O,inactive
5,COc1cc(/C=C2\CC/C(=C\c3cc(OC)c(O)c(OC)c3)C2=O)cc(OC)c1O,28.2 µM (active)
6,CCOC(=O)CNC(=O)Cn1cnc2c(cnn2-c2ccc(C)cc2)c1=O,inactive
7,CCOc1cc(/C=N/Nc2nc(-c3cccc(S(=O)(=O)N4CCCC4)c3)cs2)ccc1O,25.1 µM (active)
8,COc1ccc(-c2c(C)c3ccc(O)c(CN4CCCCC4)c3oc2=O)cc1OC,inactive
9,CCCCc1ccc(Nc2nc(O)cc(CCC)n2)cc1,39.8 µM (active)
10,Cc1ccccc1C(=O)Nc1cc(C(F)(F)F)ccc1-n1cncn1,inactive
11,CC1CC(C)CN(C(=O)CCc2ccccc2)C1 (stereo not drawn),inactive
12,Cc1ccc(C(=O)OCC(=O)NCc2ccco2)cc1C,inactive
13,Cc1ccc2c(Cl)cc(Cl)c(OCC(=O)O)c2n1,inactive
14,N#CCCn1nc(-c2ccc(Br)cc2)cc1Nc1ccccc1NC(=O)C(F)(F)F,inactive
15,CCCCNC(=O)CCN1N=C(c2ccccc2)CCC1=O,inactive
16,O=C(O)COc1ccc(/C=C/c2nc3ccc([N+](=O)[O-])cc3s2)cc1,inactive
17,C/C(=N\NC(=O)c1cc2ccccc2cc1O)c1ccc(C)o1,inactive
18,COc1cc(/C=C/c2ccc3cccc(OC)c3n2)c(OC(C)=O)c([N+](=O)[O-])c1,35.5 µM (active)
19,COCc1cc(C)nc2sc(C(=O)Nc3cccc(OC)c3)c(N)c12,inactive
20,Cc1ccccc1NC(=O)Nc1nnc(Cc2ccc([N+](=O)[O-])cc2)s1,11.2 µM (active)
21,O=C(Nc1nc2n(n1)C(c1ccccc1)C=C(c1ccc(Cl)cc1)N2)c1ccco1 (stereo not drawn),inactive
22,CC(=O)OCCCNc1cc(Sc2nc3ccccc3s2)c2nonc2c1[N+](=O)[O-],12.6 µM (active)
23,NS(=O)(=O)c1ccc(NCc2cnc3ccccc3c2)cc1,inactive
24,Cc1csc(N/N=C/c2ccccn2)n1,28.2 µM (active)
25,COc1ccccc1-c1cc(C(F)(F)F)nc(S(=O)(=O)CCCC(=O)NCc2ccc(F)cc2)n1,26.7 µM (active)

row,Structure (SMILES),Potency
1,CCN1CCN(c2cc(-c3ccccc3)nc3cc(-c4cccc(F)c4)nn23)CC1,17.8 µM (active)
2,O=C(Nc1ccc(-c2csc(Nc3cccc(C(F)(F)F)c3)n2)cc1)c1cccc(C(F)(F)F)c1,20 µM (active)
3,Cc1cc(O)c(C(C)C)cc1C1(c2cc(C(C)C)c(O)cc2C)OC(=O)c2ccccc21,31.6 µM (active)
4,COc1ccccc1CCn1cnc(-c2ccc(Br)cc2)c1C(C)C,25.1 µM (active)
5,O=C(Nc1cccc(-c2cn3ccccc3n2)c1)c1cc2ccccc2oc1=O,22.4 µM (active)
6,COc1ccc(CN2CCCC(N3CCN(c4cccc(Cl)c4)CC3)C2)cc1OC (stereo not drawn),inactive
7,N#CC1=C(N)OC2=C(CC/C2=C\c2ccccc2)C1c1ccccc1 (stereo not drawn),inactive
8,COc1ccc(-c2n[nH]c(S)n2)cc1OC,inactive
9,Cc1nnsc1C(=O)NNc1ccc(Cl)cc1,inactive
10,N=C(NOC(=O)CCCOc1ccccc1)c1cccc(Br)c1,inactive
11,Oc1ncnc2sc3c(c12)CN(Cc1ccccc1)CC3,inactive
12,CCCCCCn1c(=O)n2n(c1=O)[C@@H]1CN(S(=O)(=O)c3ccc(C)cc3)C[C@]1(O)[C@@H](OC(=O)NCC1CCCCC1)C2,31.6 µM (active)
13,Oc1ccc(/C=C/c2ccc3cccc(O)c3n2)cc1Br,inactive
14,O=C1c2cccc3c(O)ccc(c23)C(=O)N1Cc1ccco1,inactive
15,O=C(CCCCC(=O)NN=Cc1ccc2c(c1)CCC2)NN=Cc1ccc2c(c1)CCC2,inactive
16,COc1ccc(CN([C@H](CO)CC(C)C)S(=O)(=O)N(Cc2ccccc2)[C@H](CO)CC(C)C)cc1,39.8 µM (active)
17,COC(=O)CCC(=O)N1CCCC(N2CCN(c3cccc(C(F)(F)F)c3)CC2)C1 (stereo not drawn),inactive
18,S=C(Nc1ccccc1)Nc1ccc2c[nH]nc2c1,inactive
19,O=S(=O)(NCc1csc(-c2cccs2)n1)c1ccc(Cl)cc1,inactive
20,Clc1ccc(SCc2csc(N3CCOCC3)n2)cc1,inactive
21,O=C(Nc1nc2ccc([N+](=O)[O-])cc2s1)c1ccc(S(=O)(=O)N2CCCc3ccccc32)cc1,inactive
22,CC(=O)NC(CC(C)C)C(=O)NC(Cc1ccccc1)C(=O)CCl (stereo not drawn),18.9 µM (active)
23,Cc1cccc(OCCCC(=O)N2CCCCCC2)c1C,inactive
24,Cn1nc(-c2ccccn2)nc2c(=O)n(C)c(=O)nc1-2,17.8 µM (active)
25,CCOc1ccccc1-c1c2cc(O)c(=O)cc-2oc2cc(O)c(O)cc12,11.2 µM (active)

row,Structure (SMILES),Potency
1,Cc1ccc(Cn2c(C(=O)O)c(CNCc3ccc(C)o3)c3ccc(C)cc32)cc1,35.5 µM (active)
2,COCCN1C=C(C(=O)OC)C(c2ccccc2C(F)(F)F)C(C(=O)OC)=C1,inactive
3,COc1ccc(-c2csc(/C(C#N)=C/Nc3cc4oc5ccccc5c4cc3OC)n2)cc1,inactive
4,O=C(O)c1ccc(CP(=O)(c2ccccc2)c2ccccc2)cc1,inactive
5,CC(C)(C)c1ccc(OCC(=O)Nc2cccc(S(=O)(=O)NC3=NCCCCC3)c2)cc1,inactive
6,COc1ccc(NC(=O)c2cc(-c3ccco3)on2)c(OC)c1,inactive
7,Nc1c(C(=O)Nc2cccc(Cl)c2Cl)sc2nc(-c3cccnc3)ccc12,inactive
8,COC(=O)C1=CN(Cc2cccs2)C=C(C(=O)OC)C1c1cccc(O)c1,inactive
9,CCN1CCN(Cc2c(O)ccc3c(C)c(-c4ccc(OC)cc4)c(=O)oc23)CC1,inactive
10,C=CC[C@@H](Cc1ccc(F)cc1)C(=O)OC[C@@H]1CCCN1C(=O)[C@H](CC=C)CC(=O)N[C@H](CO)Cc1ccccc1,39.8 µM (active)
11,Cc1ccc(NC(=O)C2OCCc3ccccc32)cc1C (stereo not drawn),inactive
12,CNC(=O)c1ccc(NC(=O)CC2SC(N3CCCC3)=NC2=O)cc1 (stereo not drawn),inactive
13,Nc1cccc2nc3ccccc3cc12,inactive
14,Cc1c(O)ccc2c(CN(C)Cc3ccccc3)cc(=O)oc12,inactive
15,CC(=O)Nc1ccc(NC(=O)CCC(=O)Oc2ccc(C)cc2)cc1,inactive
16,Brc1ccccc1-c1nnc(SCc2nc3ccccc3s2)o1,inactive
17,O=C(COc1ccccc1Br)NCCC1=CCCCC1,inactive
18,Cc1ccc(-n2nc(C)c(C(=O)NCCCN3CCN(c4ccc(F)cc4)CC3)c2-n2cccc2)cc1,25.1 µM (active)
19,CC(=O)NCCNC(=O)c1ccc(Sc2ccccc2)c([N+](=O)[O-])c1,inactive
20,COC(=O)Cc1cc(=O)oc2cc(O)ccc12,inactive
21,O=C(CN1CCN(c2ccccc2)CC1)Nc1scc2c1c(=O)oc1ccccc12,inactive
22,CSC(SC)=C(C#N)C(=O)c1ccccc1,39.8 µM (active)
23,COc1ccc(C(=O)Nc2ccc(S(=O)(=O)Nc3onc(C)c3C)cc2)c(OC)c1,inactive
